Screening data: PubChem, National Center for Advancing Translational Sciences (NCATS)
Rows were chosen to be rich in hits. Some 12% of all compounds tested hit in one or more screens of this group.
JMJD2A Tudor – blocks the human JMJD2A Tudor domain. O75164. AlphaScreen JMJD2A-Tudor / H3K4me3 peptide binding. Potency, µM (top dose mostly 114 µM), for inactives: at the highest dose activity change, negative = inhibition, actives largely listed as inhibitors. 390,000 compounds, 4.4% hits; also: potency is read from the fitted curve at half-maximal effect; % is scaled to controls: 0 for no effect and ±100 for the full control effect; nearly all actives have a fitted effect of over 50% in size
BAZ2B block – BAZ2B (human) inhibition. Potency, µM (highest dose often 114 µM), for inactives: at the highest dose activity change, negative = inhibition, hits mostly inhibitors. Q9UIF8. AlphaScreen BAZ2B-H3K14Ac peptide displacement. 360,000 compounds, 4.4% hits. AID 504333; also: potency is read from the fitted curve at half-maximal effect; % is scaled to controls: 0 for no effect and ±100 for the full control effect; nearly all actives have a fitted effect of over 60% in size
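AlphaScreen displacement: compounds (up to 110uM) incubated 30 min at room temperature with a preformed 50 nM BAZ2B/50 nM biotinylated H3K14Ac peptide complex in PBS pH 7.4 with Tween-20. Donor and acceptor beads at 10 ug/mL final added, 20 min light-protected before reading.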
PI5P4K alpha inh – blocks human PI5P4K alpha kinase activity | P48426 | PI5P4Kalpha enzyme, ADP-Glo luminescence, 60 min; active compounds read low | max response, % | 330,000 compounds, 1.2% hits | AID 652105; active = max response of -50% or lower; inconclusive = between -30% and -50%; inactive = -30% or higher; also: value at the top dose of about 77 µM; % is scaled to controls: 0 for no effect and ±100 for the full control effect
Target sequence (P48426 whole entry, looked up): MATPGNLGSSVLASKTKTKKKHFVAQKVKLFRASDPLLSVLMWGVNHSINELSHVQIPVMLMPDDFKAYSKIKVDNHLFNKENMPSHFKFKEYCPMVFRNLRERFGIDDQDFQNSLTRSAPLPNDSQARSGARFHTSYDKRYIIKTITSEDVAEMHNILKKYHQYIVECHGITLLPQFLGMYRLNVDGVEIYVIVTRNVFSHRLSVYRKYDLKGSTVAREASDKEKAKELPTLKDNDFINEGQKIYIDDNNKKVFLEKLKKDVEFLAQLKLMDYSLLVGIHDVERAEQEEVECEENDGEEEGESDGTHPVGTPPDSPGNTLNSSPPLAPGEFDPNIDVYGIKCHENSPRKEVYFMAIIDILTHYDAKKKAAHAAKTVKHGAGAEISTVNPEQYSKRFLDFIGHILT
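ADP-Glo luminescence end-point read after a 60 min room-temperature kinase reaction of PI5P4Kalpha plus substrate, initiated with ATP at 5 microM final. Buffer: 0.038 M HEPES pH 7.4, EGTA, 0.1% CHAPS, 5% DMSO.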
HP1b binding inh – blocks HP1-beta chromodomain binding to methylated histone tails; P83916; 390,000 compounds, 0.56% hits; Potency, µM (doses to about 114 µM), inactives show at the top dose activity change, negative = inhibition, most hits filed as inhibitors; AID 540317; AlphaScreen HP1-beta / biotin-H3K9me3 peptide binding; also: potency is read from the fitted curve at half-maximal effect; nearly all actives have a fitted effect of over 70% in size
Target sequence (P83916 whole entry, looked up): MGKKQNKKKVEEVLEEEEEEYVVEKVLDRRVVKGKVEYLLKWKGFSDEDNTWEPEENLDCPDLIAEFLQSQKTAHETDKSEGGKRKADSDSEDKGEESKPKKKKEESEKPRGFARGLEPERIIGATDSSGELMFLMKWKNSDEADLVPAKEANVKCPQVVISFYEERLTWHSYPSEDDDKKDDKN
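Compound inhibition of the preformed complex between 50 nM HP1-beta and 50 nM biotinylated H3K9me3 peptide was read by AlphaScreen. Buffer was PBS pH 7.4 with 0.01% Tween-20. Incubations ran 30 min at room temperature, with 10 ug/mL donor/acceptor beads.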
PLK1 PBD inh – inhibitors of human PLK1 polo-box domain binding. P53350. Plk1 PBD binding of FITC phosphopeptide, fluorescence polarization. Potency, µM, without a hit: max response, negative = inhibition, hits mostly inhibitors. 360,000 compounds, 2.8% hits; also: potency is read from the fitted curve at half-maximal effect; series mostly up to about 57 µM; % is scaled to controls: 0 for no effect and ±100 for the full control effect; nearly all actives have a fitted effect of over 65% in size
G9a block – inhibitors of human histone lysine methyltransferase G9a; Potency, µM (series often up to 102 µM), for inactives: top-dose activity, negative = inhibition, most hits filed as inhibitors; 350,000 compounds, 8.8% hits; Q96KQ7; G9a H3K9 monomethylation, AlphaScreen, 2 h; also: potency is read from the fitted curve at half-maximal effect; % is scaled to controls: 0 for no effect and ±100 for the full control effect; nearly all actives have a fitted effect of over 75% in size
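AlphaScreen detection with an anti-monomethyl H3K9 antibody quantified product after a 2 h room-temperature reaction containing 500 nM biotinylated H3K9 peptide, 20 µM SAM and 20 nM enzyme, which had been preincubated 15 min with compound.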
Starred values were filed as active, the others as inactive; ? = inconclusive; . = not tested or not shown; [ ] = remark or other dose. Unless noted, calls follow the shape of the dose curve; as a rule, active = well fitted curve in the direction sought with a large enough effect; inconclusive = small, poorly fitted or top-dose-only effect, or another doubt; inactive = no such curve, though single readings can be large; an effect the other way counts as inactive or inconclusive.

SMILES | JMJD2A Tudor | BAZ2B block | PI5P4K alpha inh | HP1b binding inh | PLK1 PBD inh | G9a block
O=[N+]([O-])c1ccc(S(=O)(=O)N/N=C/c2ccsc2)cc1 | -15% | ? | -1 | 33% | -29% | 45µM*
CCOc1ccccc1NC(=O)CC1SC(=N)N(c2ccccc2)C1=O (configuration not stated) | . | -10% | . | . | . | 6%
COCC(=O)Nc1cc([N+](=O)[O-])ccc1C | -1%[11.4 µM] | -22% | -16 | 2% | 12µM* | 34%[0.501 µM]
CCC(CO)Oc1cc(NCc2ccccc2C)c2ncn(C(C)C)c2c1 (configuration not stated) | ? | . | -5 | 1% | -8% | .
Cc1cc(=O)n(Cc2ccccc2)c2c(C)cccc12 | 115% | 67% | 27 | 110% | -4% | 158%
CCOc1ccccc1CNc1ccc(O)cc1 | 56µM* | 35µM* | ? | ? | ? | -137%[59 µM]
O=C(C1=C(O)C(=O)N(CCN2CCOCC2)C1c1cccc([N+](=O)[O-])c1)c1cc2ccccc2o1 (configuration not stated) | . | . | 0 | . | -13% | .
C=CCOc1ccc(C2C(C(=O)c3cccs3)=C(O)C(=O)N2c2nnc(C)s2)cc1 (configuration not stated) | ? | . | -7 | 10% | ? | .
Nc1nc(N2CCCCC2)nc(N(c2ccccc2)c2ccccc2)n1 | -5% | 7% | 3 | 31% | 3% | 0%[59 µM]
O=c1c2sccc2[nH]c(=S)n1-c1ccccc1 | 5.6µM* | -17% | 10 | 25% | -13% | ?
O=C(CN1CCN(C(c2ccccc2)c2ccccc2)CC1)N1CCOCC1 | 18µM* | 50µM* | . | 18% | -4% | 8.9µM*
CCN(CCCNC(=O)c1nn(-c2ccc(C)cc2)c(=O)c2c1c1ccccc1n2C)c1ccccc1 | -9% | . | . | 39% | . | -4%[59 µM]
C=CCOc1cccc(NC(=O)c2ccccc2SC)c1 | -21% | -1% | -3 | 11% | 27µM* | -42%
COc1ccc(S(=O)(=O)N2CCN(CC(=O)Nc3cccc(OC)c3)CC2)cc1 | -6% | -17% | 3 | 12%[57 µM] | 0% | 15%
Nc1nc2c(ncn2-c2ccccc2)c(=O)[nH]1 | 0% | . | 3 | 29% | -5% | .
O=S(=O)(Nc1ccc(Cl)cc1)c1cccc2nsnc12 | ? | -33% | -9 | -2% | 30µM* | 8%
CSc1nc(-c2ccco2)cc(C(F)(F)F)c1C#N | -2%[57.1 µM] | 13% | 5 | -7% | 17µM* | 25µM*
COc1cc([N+](=O)[O-])ccc1NC(=S)NC(=O)CC(C)(C)C | -30% | -23% | -1 | ? | 27µM* | 4%[12.7 µM]
COc1cccc(CNC(=O)C2CCN(C(=O)c3cnn(-c4ccccc4)c3-n3cccc3)CC2)c1 | -16% | -5% | . | 32% | . | -6%[59 µM]
CC(C)c1cc[n+](-c2nc([O-])sc2C=O)cc1 | 35µM* | 79µM* | -16 | 20% | ? | ?
CCC1(C)Cc2c(sc(NC(=S)NC(=O)c3ccccc3)c2C#N)CO1 (configuration not stated) | -27% | -31% | ? | -14% | 13µM* | 45µM*
CCC(c1nnnn1-c1ccc2c(c1)OCCO2)N1CCN(c2cccc(C)c2C)CC1 (configuration not stated) | . | . | 16 | . | -9% | .
COc1ccc2[nH]c(-c3cccc(F)c3)cc(=O)c2c1 | -20% | -5% | 2 | 30% | -4% | ?
CCn1cc(C(=O)NCc2ccco2)c(=O)c2cc(F)c(N3CCN(C(=O)c4ccco4)CC3)cc21 | -30% | 56µM* | ? | 24% | -14% | 14µM*
CCc1ccc(NC(=O)CSc2nnc(CC)c(CC)n2)cc1 | -5% | 2% | 2 | 48% | -1% | 10%[59 µM]
SMILES | JMJD2A Tudor | BAZ2B block | PI5P4K alpha inh | HP1b binding inh | PLK1 PBD inh | G9a block
Clc1ccc2c(N/N=C/c3ccc(Br)cc3)ccnc2c1 | -19% | 15% | -73* | 8% | -2% | ?
O=C(/C=C/c1ccc(O)c(O)c1)NC(=O)c1ccccc1O | 63µM* | 50µM* | ? | ? | -6% | 5%[12.7 µM]
Cc1ccc(C(=O)NCC(c2cccnc2)N2CCc3ccccc32)cc1C (configuration not stated) | ? | ? | . | -16% | . | ?
Oc1cccc(/C=C/c2ccc3cccc(O)c3n2)c1 | -25% | ? | -27 | -6% | 1% | -15%
O=C(NC1CCCCCC1)c1ccco1 | ? | -23% | 2 | 16% | -3% | 45%
C/C=C/Cn1c(N2CCCCCC2)nc2c1c(=O)[nH]c(=O)n2C | -11% | -3% | 14 | -1% | -4% | -8%[12.7 µM]
CCn1c(SCC(=O)N2c3ccccc3Sc3ccccc32)nnc1-c1ccco1 | ? | ? | . | -7% | -6% | 6.3µM*
CC(=O)N1C(=O)c2cccc3cccc(c23)C(=O)N1C(C)=O | 5% | -6% | 3 | 33% | -13% | 10%[12.7 µM]
COc1ccc(CNC(=O)c2ccc(Cn3c(=O)c4cccn4c4cccnc43)cc2)cc1OC | -12% | -12% | . | 10% | . | -2%[59 µM]
Cc1ccc(C)c(OC(C)C(=O)Nc2nccs2)c1 (configuration not stated) | 1% | 0% | -1 | 65% | 1% | .
Cc1cccc2sc(NNC(=O)c3ccc(S(=O)(=O)N4CC(C)CC(C)C4)cc3)nc12 (configuration not stated) | 22µM* | 8.9µM* | -3 | -16% | -8% | 50µM*
O=C(CNCC1CCCCC1)Nc1ccccc1N1CCCCC1 | -76%[57.1 µM] | ? | -4 | -25% | -12% | ?
O=C(COC(=O)c1ccccc1NCCO)NCc1cccs1 | ? | -1% | -2 | -16% | -15% | 45µM*
COc1ccc(N=CC2=C(O)CC(c3ccccc3)CC2=O)c(OC)c1 (configuration not stated) | 17%[57.1 µM] | 16% | -14 | 11% | 21µM* | 35%[59 µM]
Cc1cccc(NC(=O)c2ccc(COc3ccc4ccccc4c3)o2)n1 | -10% | 2% | 3 | 48% | -11% | -8%
C=CCN(C(=O)c1csnn1)C(C(=O)NCc1ccc(F)cc1)c1ccccc1F (configuration not stated) | -17% | 2% | 3 | -1% | -4% | 25%
O=C(O)Cc1ccc(N=Cc2c(O)ccc3ccccc23)cc1 | -26% | -29% | -2 | -9% | -3% | 1.6µM*
CN(C1CCCCC1)S(=O)(=O)c1ccc2c(c1)c(=O)c(C(=O)NCc1ccc(Cl)cc1)cn2C | 3% | . | . | 24% | . | 1%[59 µM]
S=c1[nH]nc(COc2ccc3c(c2)OCO3)n1-c1ccccc1 | 40µM* | -34% | -10 | 3% | -10% | 0.71µM*
